Shown are actives, neighbours in structure and some others; about 3.4% of the full set was active somewhere.
GPR151 activ: human GPR151 activation; Q8TDV0; PathHunter beta-arrestin GPR151 cells, luminescence; activation, % at 11.2 µM; 650,000 tested, 1% active; in the data active = activation above about 4.9%;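 note: 0% = median of compound wells and 100% = cells with positive control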
Target sequence (Q8TDV0 whole entry, looked up): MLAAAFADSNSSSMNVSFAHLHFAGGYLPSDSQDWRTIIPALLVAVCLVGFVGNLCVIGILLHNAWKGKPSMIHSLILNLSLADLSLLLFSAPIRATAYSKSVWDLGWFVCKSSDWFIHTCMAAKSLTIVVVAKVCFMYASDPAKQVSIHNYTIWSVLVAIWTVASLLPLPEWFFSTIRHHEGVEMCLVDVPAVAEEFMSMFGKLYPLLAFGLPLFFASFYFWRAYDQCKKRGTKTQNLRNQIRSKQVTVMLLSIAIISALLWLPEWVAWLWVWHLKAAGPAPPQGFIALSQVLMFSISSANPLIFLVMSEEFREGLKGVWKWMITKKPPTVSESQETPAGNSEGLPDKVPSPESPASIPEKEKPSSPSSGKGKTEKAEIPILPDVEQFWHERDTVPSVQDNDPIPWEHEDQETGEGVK
FBW7 activator: activators of human E3 ligase FBW7; Q969H0; AlphaScreen FBW7–phospho-cyclin E peptide binding, activator screen; normalized activity (activation), % at 26.1 µM; 650,000 tested, 0.13% active; AID 1259310; in the data active = normalized activity above about 1.9%;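 note: purified mutant Fbw7 with reduced substrate affinity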
TEAD-YAP inh: TEAD-YAP interaction inhibition; HEK-TIYL cells, TEAD-Gal4/YAP UAS-luciferase luminescence; inhibition, % at 9.12 µM; 640,000 tested, 1.4% active; AID 1259422; in the data active = inhibition above about 32%;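 note: 0% = median of test compound wells and 100% = reference inhibitor wells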
MITF inh: inhibitors of human MITF | O75030 | AlphaScreen MITF homodimerization, bead proximity signal | inhibition, % at 2.6 µM | 650,000 tested, 0.91% active | AID 1259374; in the data active = inhibition above about 50%;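 note: 0% = vehicle wells with protein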
Active calls of the source: *.

SMILES	GPR151 activ	FBW7 activator	TEAD-YAP inh	MITF inh
CCc1ccc(NC(=O)c2ccc(NCc3ccccc3OC)c([N+](=O)[O-])c2)cc1	0	0	1	4
COc1ccc(C2Nc3ccccc3C(=O)N2c2cccc3ccccc23)cc1CN1C(=O)c2ccccc2C1=O (configuration not stated)	1	0	-13	2
CNC(=O)c1ccc(Nc2cc(Nc3ccccc3C(=O)NC)c(C(F)(F)F)cn2)nc1	-1	0	88*	13
CC(C)CNc1cc(N2CCOCC2)c2noc3c2c1C(=O)c1ccccc1-3	-1	0	3	52*
CC(C)[C@@H](CO)Nc1ccc2ncc(-c3cccc(Cl)c3)n2n1	0	2.0*	5	-2
COC(=O)c1ccc2c(c1)C1C=CCC1C(c1ccc([N+](=O)[O-])cc1)N2 (configuration not stated)	0	0	-4	-6
COc1cc(OC)cc(C(=O)c2c(N)sc3c2CCC(C)C3)c1 (configuration not stated)	1	0	54*	-5
COc1ccc(CN2Cc3cc(C)ccc3OC(C)C2)cc1O (configuration not stated)	-1	0	55*	11
CC1CC(C)CN(CC(O)COCC2COc3ccccc3O2)C1 (configuration not stated)	0	0	4	-6
COc1ccc(CCNc2nc(-c3ccc(C(=O)NC4CC4)cc3)nc3c2ncn3CCN2CCCC2=O)cc1	2	0	39*	6
OC1CCN(Cc2ccccc2Cl)CC1	1	0	5	18
Cc1ccc(C(=O)NCc2cccnc2)c(NCc2cccnc2)n1	0	1	8	7
Cc1ccc2nc(NC(=O)C3=COCCO3)sc2c1	-11	0	66*	9
CC(=O)Nc1cccc(-c2cnc3c(NCc4ccco4)nccn23)c1	2	2.3*	47*	12
Cc1ccc2nc(-c3ccc(N)cc3)sc2c1	-7	0	86*	18
Cc1ccc(S(=O)(=O)Nc2ccccc2/C=N/n2cnnc2)cc1	2	0	51*	11
Cc1ccc(-c2noc(N=O)c2NO)cc1	1	0	36*	-3
CSc1ncc(CN2CCN(Cc3ccc(F)cc3)C(CCO)C2)cn1 (configuration not stated)	3	0	2	12
COc1cccc(C(=O)N2CCN(c3cccc(C)c3C)CC2)c1	0	0	33*	8
C/C(=N/Nc1nc2c(c(=O)n(C)c(=O)n2C)n1Cc1ccccc1)c1ccccc1O	1	0	7	6
CCN(CC)Cc1nc2sc(C)c(C)c2c(=S)[nH]1	-2	1	11	-7
Cc1cc(C)cc(Oc2nc3ccccn3c(=O)c2/C=C(\C#N)C(=O)N2CCOCC2)c1	1	0	37*	13
O=C(CN1CCC(c2ccncc2)CC1)Nc1nccs1	-1	0	34*	-4
CCC(=O)Nc1ccc2oc(-c3cccc(Br)c3)nc2c1	-3	0	57*	-19
Cc1cc(Cl)ccc1OCC(=O)Nc1ccccn1	-1	0	67*	12
SMILES	GPR151 activ	FBW7 activator	TEAD-YAP inh	MITF inh
CN(C)CCCN=Cc1c(O)n(-c2ccc(Cl)cc2)c(=S)[nH]c1=O	-1	0	7	2
CCOC(=O)c1c(-c2ccccc2)oc2ccc(OCc3ccccc3)cc12	-1	0	-11	8
COc1cccc(CNC(=O)CCC2CCCN(S(=O)(=O)Cc3ccccc3)C2)c1 (configuration not stated)	0	0	0	4
COc1ccccc1N=Cc1c(O)n(-c2cccc(C)c2)c(=O)[nH]c1=O	1	0	-2	-6
N=C1/C(=C/c2ccc([N+](=O)[O-])o2)C(=O)N=C2SC(c3ccco3)=NN12	0	0	7	91*
Cc1ccc(C)c(OCC(=O)O/N=C(\N)c2ccc(Br)cc2)c1	1	0	-7	-2
Cc1nc2sccn2c1-c1csc(Nc2ccc(Cl)cc2)n1	0	0	50*	14
Cc1nc(SC2CC(=O)N(c3ccccc3)C2=O)c(C#N)c(C)c1C (configuration not stated)	1	1	57*	12
CC(=O)c1c(C)[nH]c(C(=O)OCC(=O)Nc2ccc(F)c(Cl)c2)c1C	3	0	35*	-8
c1ccc(CN2CCC(Nc3nc(-c4cccs4)nc4c3ncn4-c3ccccc3)CC2)cc1	1	0	14	10
